Screening results as filed in PubChem.
Sampled rows, rich in hits. Any-hit rate of the full collection: about 19%.
HT1080-NT tox = kills 2HG-producing HT-1080-NT fibrosarcoma cells | HT-1080-NT fibrosarcoma viability, CellTiter-Glo ATP luminescence, 48 h | Potency, µM (top dose mostly 46.1 µM), for inactives: top-dose activity, negative = less viability, usual class: cytotoxic | 360,000 tested, 1.6% active;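 further: NT is the 2HG producing partner of a matched IDH1 knockdown line; potency means the concentration at half of the fitted maximal effect; 0% = DMSO-treated cells and -100% = media-only wells without cells; nearly all actives have a fitted effect of over 55% in size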
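Fibrosarcoma NT cells, 750 per well in 5% FBS RPMI, were exposed to compound for 48 hours. Viability: CellTiter-Glo luminescence.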
TDP1 cell CPT = growth inhibition of DT40 Tdp1-/-;hTDP1 cells with camptothecin (screen for TDP1 inhibitors) | chicken DT40 Tdp1-/-;hTDP1 cells + 20 nM CPT, ATP luminescence, 48 h | Potency, µM (series often up to 46.2 µM), inactives show at the highest dose activity change, negative = growth inhibition, usual class: inhibitors | 420,000 tested, 12% active; further: potency means the concentration at half of the fitted maximal effect; nearly all actives have a fitted effect of over 55% in size
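Chicken DT40 Tdp1-/- cells complemented with human TDP1, 400 cells/well, exposed to compounds plus 20 nM camptothecin for at least 48 h at 37 C; viability read as ATP content by CellTiter-Glo luminescence.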
DT40 TDP1 no CPT = qHTS for Inhibitors of human tyrosyl-DNA phosphodiesterase 1 (TDP1): qHTS in cells in absence of CPT; DT40 Tdp1-/- hTDP1 cells, no CPT, ATP luminescence, 48 h; Potency, µM (top dose mostly 46.2 µM), inactives show top-dose activity change, negative = growth inhibition, actives largely listed as inhibitors; 420,000 tested, 15% active; further: potency means the concentration at half of the fitted maximal effect; nearly all actives have a fitted effect of over 55% in size
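Growth kinetics read by CellTiter-Glo luminescence after ≥48 hr at 37 °C. Cells: DT40 Tdp1-/- stably carrying human TDP1, 400 per well, compound exposure in the absence of CPT (DMSO vehicle).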
IL-1B inflam inh = inflammasome signaling inhibition, IL-1 beta readout | THP-1 LPS/ATP IL-1B secretion, AlphaLISA, 16 h; stronger effect = lower value | activity change, % at 57.5 µM | 360,000 tested, 4.7% active; in the data active means activity change below about -50%; inconclusive means mostly about -30% to -49%
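Secreted IL-1B measured by AlphaLISA bead assay after 16 h compound exposure of THP-1 cells; compounds (final up to 57.5 uM) added 1 h before LPS (250 ng/mL) and ATP (1.25 mM) stimulation; lower signal means less secretion.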
HT1080 IDH1KD tx = HT-1080 IDH1 knockdown cell toxicity (counter line) | HT-1080 IDH1 knockdown viability, ATP luminescence, 48 h | Potency, µM (series often up to 46.1 µM), for inactives: at the highest dose activity, negative = toxicity, hits mostly cytotoxic | 360,000 tested, 2% active | AID 686971;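 further: potency means the concentration at half of the fitted maximal effect; 0% = DMSO wells and -100% = cell-free medium wells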
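In this qHTS, HT-1080 cells depleted of IDH1 are exposed for 48 h at 37 °C to compound titrations. Toxicity is scored from CellTiter-Glo luminescence, with DMSO as full viability and medium alone as none.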
Starred values were filed as active, the others as inactive; i = inactive; ? = inconclusive; / = no result shown. Unless noted, the call rests on the fitted dose curve; in most records, active means well fitted curve in the direction sought with a large enough effect; inconclusive means small, poorly fitted or top-dose-only effect, or another doubt; inactive means no such curve, though single readings can be large; an effect the other way counts as inactive or inconclusive. Unless noted, on the % scale 0 is the no-effect control and ±100 the full control effect.

SMILES | HT1080-NT tox | TDP1 cell CPT | DT40 TDP1 no CPT | IL-1B inflam inh | HT1080 IDH1KD tx
CCN(C(=O)CN1C(=O)COc2ccc(S(=O)(=O)N3CCOCC3)cc21)c1cccc(C)c1 | / | ? | 18µM* | / | /
Cc1cc(SCC(=O)Nc2ccc3[nH]c(=O)[nH]c3c2)nc2ccccc12 | -7% | -16% | -27% | -2 | ?
Cc1nn(Cc2ccc(Cl)cc2)c(C)c1NC(=O)CSc1n[nH]c(C)c1[N+](=O)[O-] | 0% | 26µM* | 21µM* | 7 | 7%
CCCCC(=O)N(C)c1c(CC)nc2c(OCCC3CCCCC3)cccn12 | ? | ? | 16µM* | -68* | ?
O=C(N/N=C/c1c[nH]c2ccccc12)c1ccn[nH]1 | 4% | -3% | 2% | 32 | -1%
CCOC(=O)N/N=C/c1ccccc1OCc1ccc(Cl)cc1 | 2% | ? | 29µM* | -22 | -2%
COc1ccnc(NCc2cccnc2)c1C#N | 8% | 3% | 29µM* | 15 | 10%
O=C(NNC(=O)c1cc(-c2ccncc2)nc2ccccc12)c1ccccc1O | -11% | ? | ? | 73 | ?
CN(C(=O)COc1ncnc2sccc12)c1ccccc1 | 0% | -9% | 2% | -11 | 6%
O=C(NC(Cc1c[nH]c2ccccc12)C(=O)N/N=C/c1ccc(Cl)cc1)c1cccs1 (stereo not drawn) | ? | 12µM* | ? | -66* | ?
Fc1c(F)c(F)c(/C=N/NC(=S)Nc2cccnc2)c(F)c1F | ? | ? | 18µM* | -102* | 16µM*
S=C(NC1CCCCC1)N1CCN(Cc2ccccc2Cl)CC1 | -9% | ? | ? | -8 | -2%
CCOC(=O)[C@@H]1[C@H]2COc3ccccc3[C@H]2N2C(=O)N(c3cccc(Cl)c3)C(=O)[C@]12C | 0% | ? | -10% | -12 | 17%
CCCCN(C(=O)CCOc1ccc(OCC)cc1)c1c(N)n(Cc2ccccc2)c(=O)[nH]c1=O | -11% | -11% | -30% | -16 | -6%
O=C(c1ccc(NS(=O)(=O)c2ccc3c(c2)OCCO3)cc1)N1CCCCC1 | ? | ? | 21µM* | ? | ?
O=C(O)CC(c1ccccc1)N1C(=O)c2ccccc2C1=O (stereo not drawn) | -2% | 1% | -23% | -10 | 2%
Cc1cccn2c(=O)c3cc(C(=O)NCC4CCCO4)c(=N)n(CCc4ccccc4)c3nc12 (stereo not drawn) | 7% | 16µM* | -83% | 35 | 1%
CCn1c(C)c(P(c2ccccc2)c2ccccc2)[n+]2ccccc12 | -30% | 2.3µM* | 1.5µM* | -20 | -8%
COc1ccc2c(c1)CCO[C@]21O[C@H](CCO)C[C@H](O)[C@H]1O | 1% | -5% | -9% | -7 | -1%
CCC(=O)N1N=C(c2ccc(NS(=O)(=O)c3ccc(C)cc3)cc2)CC1c1ccco1 (stereo not drawn) | ? | ? | 13µM* | ? | ?
N#CCCN(Cc1ccccc1)S(=O)(=O)c1cccs1 | 23% | 4% | -19% | -2 | 10%
COc1ccc(-n2ncc3c(N4CCN(c5cc(C)ccc5C)CC4)ncnc32)cc1 | -1% | 0% | ? | 2 | 2%
CCOC(=O)c1c(NC(C)=O)sc2c(OCC(O)CN(CC)CC)c(Br)ccc12 (stereo not drawn) | -3% | ? | 21µM* | ? | ?
O=C(COC(=O)CNC(=O)c1ccc(Cl)cc1Cl)NC(=O)NC1CCCCC1 | 6% | -2% | -15% | 13 | 0%
CC(=O)c1ccc(N2CCN(C(=O)[C@H](C)NC(=O)c3ccccc3Cl)CC2)cc1 | 11% | ? | ? | 0 | -9%
SMILES | HT1080-NT tox | TDP1 cell CPT | DT40 TDP1 no CPT | IL-1B inflam inh | HT1080 IDH1KD tx
CCOC(=O)c1sc(-c2cccc(C(F)(F)F)c2)nc1O | -13% | ? | 21µM* | -5 | 4%
O=C1C(=Cc2cn(-c3ccccc3)nc2-c2ccc(OCc3ccccc3)cc2)SC(=S)N1CCS(=O)(=O)O | -17% | 29µM* | ? | 34 | -25%
CCCCCCNC(=O)c1cn(CC)c2cc(N3CCN(C)CC3)c(F)cc2c1=O | 16µM* | 21µM* | 26µM* | -55* | ?
CNC[C@H](Cc1ccccc1)NC[C@@H](Cc1cccc2ccccc12)NCCc1ccc(C)cc1 | ? | 18µM* | 15µM* | -106* | ?
C=CCCC(=O)Nc1nc(C)c(-c2csc(Nc3ccccc3OC)n2)s1 | ? | 6.5µM* | 7.3µM* | -22 | 16µM*
O=C(CSc1nnnn1-c1ccc(F)cc1)c1ccc(O)c(O)c1 | -5% | 18µM* | ? | 37 | -30%
CCN1CCN(c2nnc(-c3ccccc3)c3ccccc23)CC1 | 5% | -2% | 12% | 0 | 2%
O=[N+]([O-])c1ccc(CSc2ccc(S(=O)(=O)N3CCOCC3)cn2)cc1 | -1% | ? | ? | -64* | -10%
CCC(=O)Nc1ccc(S(=O)(=O)N2CCc3ccccc32)cc1 | 0% | ? | -27% | 33 | 2%
Cc1ccc(S(=O)(=O)N2CCN(c3nc(-n4cncn4)nc4ccccc34)CC2)cc1 | 2% | 5% | ? | / | 10%
Cc1cccc(-c2nc(Cn3c(SCc4cccc(C(F)(F)F)c4)nc4ccncc43)c(C)o2)c1 | / | 15µM* | ? | / | /
CCOC(=O)c1c(CSc2nc(C)cc(C)c2C#N)n(C)c2cc(Br)c(OC(C)=O)cc12 | ? | ? | 26µM* | 58 | 5%
Cc1ccc(/C=N/NC(=O)c2csc3c2CCCC3)cc1 | ? | 1.3µM* | 1.3µM* | 1 | ?
CC(C)(C)c1csc(NC(=O)c2ccc(Cl)s2)n1 | ? | ? | ? | -23 | ?
Cc1nc2nc(C)c(NS(=O)(=O)c3ccc(Cl)s3)c(=O)n2[nH]1 | 12% | -2% | 0% | 4 | 11%
Cc1ccc(C(=O)Nc2cccc(C(=O)O)c2)cc1 | -29% | -27% | -15% | 11 | ?
O=C(NN1CCOCC1)c1cc(-c2ccncc2)nc2ccccc12 | ? | -7% | -29% | 16 | 9%
Cc1ccccc1OCCSc1nc2ccc(NC(=O)c3ccccc3)cc2s1 | / | -70% | ? | / | /
Cc1cccc(NC(=O)C(NS(=O)(=O)c2ccc3c(c2)oc(=O)n3C)C(C)C)c1 (stereo not drawn) | / | -18% | -1% | / | /
CC(C)C(NC(=O)CCNC(=O)c1ccc(C(C)(C)C)cc1)c1nc2ccccc2[nH]1 (stereo not drawn) | 0% | ? | 18µM* | 1 | -1%
CCOC(=O)N1CCC(NC(=O)c2ccc3c(c2)N(Cc2ccccc2)C(=O)c2ccccc2S3=O)CC1 (stereo not drawn) | / | -1% | -2% | / | /
